Screening data: PubChem, several laboratories
Only some compounds are listed: those with a hit (about 9.6% of all), similar ones and a draw of the others.
Cav32 inh = Cav3.2 calcium influx blockers – cell-based, Fluo-4 calcium fluorescence, FDSS, MLSMR library, primary screen. Voltage-dependent T-type calcium channel subunit alpha-1H (Homo sapiens), O95180. Cav3.2-expressing cells; stronger effect = lower value. B-score at 10 µM. 100,000 compounds, 4% hits;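 active = single-dose well whose peak fluorescence ratio is a statistical outlier from its plate by either plate-standardised score or position-corrected B-score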
PostGolgi yeast = phenotypic screen on post-Golgi transport, primary screen; post-Golgi transport phenotypic cell assay; inhibition, % at 10 µM; 98,000 compounds, 0.9% hits;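 also: yeast cells grown in 1536-well plates; yeast grown about 18 h at 30C before absorbance read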
DAT uptake mod = changed hDAT dopamine uptake under cocaine IC80, either direction, primary screen, cocaine antagonist project, cell-based, LLC-PK1 hDAT, [14C]-dopamine uptake, MLSMR; Sodium-dependent dopamine transporter (Homo sapiens), Q01959; LLC-PK1 hDAT cells, [14C]-dopamine uptake with cocaine IC80; actives deviate in either direction; B-score at 10 µM; 110,000 compounds, 1.3% hits; AID 449768, 2010;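 active = Z score or B-score, a plate-position-corrected score, falls beyond the plate's 99.7% confidence bounds, in either direction; inactive = both scores lie inside the 99.7% bounds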;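 also: scored against the spread of the other compound wells on the same plate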
PLAP activator = PLAP enzyme activators, biochemical, luminescence, HTS. purified PLAP enzyme, luminescent substrate read-out; stronger effect = higher value. activation fold at 20 µM. 96,000 compounds, 1.2% hits. AID 696, 2007; in the data active = activation fold above about 2
PostGolgi ctrl = growth inhibition of yeast control strain, primary screen, counter-screen for post-Golgi transport modulator project. 98,000 compounds, 5% hits. efflux-deficient yeast background strain, growth absorbance A615, 16 h. inhibition, % at 10 µM
The depositor's hits bear a star. Rule as the data show it, unless noted: active = inhibition above about 30%; inactive = the rest.

`N#CC1=C(N)Oc2n[nH]c(-c3ccc(F)cc3)c2C1c1cccnc1` (stereo not given) gave Cav32 inh 1.3, PostGolgi yeast 6, DAT uptake mod 0.49, PLAP activator 2* and PostGolgi ctrl 2.
For O=C(N/N=C/c1cccs1)c1cc(-c2ccc3ccccc3c2)n[nH]1 the results were Cav32 inh -0.03, PostGolgi yeast -3, DAT uptake mod 0.56, PLAP activator 1.4 and PostGolgi ctrl 59*.
`COc1ccc(CN(C#N)c2nc(SC)nc(N(C)C)n2)cc1` gave Cav32 inh -1.5, PostGolgi yeast -9, DAT uptake mod 0.58, PLAP activator 1.5 and PostGolgi ctrl 41*.
CCOc1ccc(-c2[nH]ncc2Oc2ccccc2OC)c(O)c1 was read as Cav32 inh -0.46, PostGolgi yeast 9, DAT uptake mod -0.0075 and PostGolgi ctrl 22.
`CCOC(=O)c1c(C)[nH]c(C(=O)COC(=O)CCC2CCCC2)c1C` gave Cav32 inh 0.23, PostGolgi yeast -8, DAT uptake mod 0.028, PLAP activator 0.9 and PostGolgi ctrl 1.
Screening CCC1(CC)C(=O)C(C)(C)C(=O)OC1c1cccs1 (stereo not given) returned Cav32 inh -1.1, PostGolgi yeast -1, DAT uptake mod -0.34, PLAP activator 1 and PostGolgi ctrl 11.
Screening CCOC(=O)c1ccc(NC(=O)CSc2nc(NC(=O)c3ccccc3)c3c(C)c(C)oc3n2)cc1 returned Cav32 inh -1.8, PostGolgi yeast 8, DAT uptake mod 1.6, PLAP activator 1.1 and PostGolgi ctrl 21.
`COc1ccc(-c2csc(NC(=O)CC(C)C)n2)cc1` gave Cav32 inh -1.5 and DAT uptake mod -1.7.
`Cc1sc(NC(=O)C2CCCCC2C(=O)O)c(C(N)=O)c1-c1ccc(C(C)(C)C)cc1` (stereo not given) gave PostGolgi yeast 8, DAT uptake mod 0.66, PLAP activator 1.3 and PostGolgi ctrl 30*.
For CS(=O)(=O)c1nc(-c2cccs2)cc(C(F)(F)F)n1 the results were Cav32 inh 1.1, PostGolgi yeast 8, DAT uptake mod -0.29, PLAP activator 0.9 and PostGolgi ctrl 55*.
Screening Nc1nc2ccc(OC(F)(F)F)cc2s1 returned Cav32 inh 0.33 and DAT uptake mod 0.7.
Screening CCOc1cc(N2CCOCC2)c(OCC)cc1NC(=O)c1cc(-c2ccco2)nc2ccccc12 returned Cav32 inh 0.15, PostGolgi yeast 8, DAT uptake mod -1.6, PLAP activator 1.8 and PostGolgi ctrl 10.
Screening O=C(c1cccs1)c1coc2ccc(O)c(CN(CCO)CCO)c12 returned Cav32 inh -0.49, PostGolgi yeast 1, DAT uptake mod -1.2, PLAP activator 2.4* and PostGolgi ctrl -7.
Screening Cc1[nH]c2ccccc2c1SCCN returned Cav32 inh -0.45 and DAT uptake mod 0.3.
O=C(CSc1ncn[nH]1)Nc1nc(-c2ccccc2)cs1 was read as Cav32 inh 0.41, PostGolgi yeast 6, DAT uptake mod 0.02, PLAP activator 2.8* and PostGolgi ctrl 1.
Screening COc1ccc2c(c1)C(C)(CCN)C(=O)N2C (stereo not given) returned Cav32 inh 0.72 and DAT uptake mod -0.19.
Screening CC(C)OC(=O)CSc1nnc(CNc2cccc(Cl)c2)n1C returned Cav32 inh 0.62 and DAT uptake mod -0.42.
`CCOC(=O)N1CCN(C(=O)CCSc2ccccc2)CC1` gave Cav32 inh 0.25, PostGolgi yeast 0, DAT uptake mod 0.56, PLAP activator 1.4 and PostGolgi ctrl 12.
`O=C(O)C(c1ccccc1)C1(O)CCCC1` (stereo not given) gave PostGolgi yeast -10, DAT uptake mod 1.7*, PLAP activator 0.9 and PostGolgi ctrl -9.
`CC1=NN(C(N)=S)C(=O)C1N=Nc1ccccc1C` (stereo not given) gave Cav32 inh -0.084, PostGolgi yeast 9, DAT uptake mod 0.59 and PostGolgi ctrl 30*.
Screening O=C1C2CC=CCC2C(=O)N1c1n[nH]c(-c2ccccc2)n1 (stereo not given) returned Cav32 inh 1.2, PostGolgi yeast 9, DAT uptake mod -0.075, PLAP activator 0.3 and PostGolgi ctrl -3.
`CC(C)(C)CC(C)(C)NCC(O)COc1c(F)cc(Br)cc1F` (stereo not given) gave Cav32 inh -5.7*, PostGolgi yeast -2, DAT uptake mod -0.07, PLAP activator 1.3 and PostGolgi ctrl 19.
Cc1cc(/C=C2\SC(=S)NC2=O)c(C)n1C was read as Cav32 inh -0.29, PostGolgi yeast 4, DAT uptake mod 0.2, PLAP activator 0.9 and PostGolgi ctrl 52*.
For Cc1ccnc(N2C(=O)c3cccc4c([N+](=O)[O-])ccc(c34)C2=O)c1 the results were Cav32 inh -0.67, PostGolgi yeast 105*, DAT uptake mod -0.38, PLAP activator 1.2 and PostGolgi ctrl 53*.
Screening Cc1ccc(C)c(N2CCN(C(=O)CC3Sc4ccccc4NC3=O)CC2)c1 (stereo not given) returned Cav32 inh -6.9*, PostGolgi yeast -1, DAT uptake mod 3.4*, PLAP activator 1.1 and PostGolgi ctrl 10.
`O=C(CSc1nnc(-c2cnccn2)n1Cc1ccco1)c1ccc(Cl)cc1` gave Cav32 inh -0.58, PostGolgi yeast -7, DAT uptake mod 0.29, PLAP activator 0.8 and PostGolgi ctrl 9.
`C/C(CCC12CC3CC(CC(C3)C1)C2)=N\NC(N)=S` gave Cav32 inh -1.5, PostGolgi yeast 86*, DAT uptake mod -0.055, PLAP activator 0.9 and PostGolgi ctrl 45*.
`Cc1ccc(NC2=C(N3CCOCC3)C(=O)c3ccccc3C2=O)cc1` gave Cav32 inh -0.13, PostGolgi yeast -4, DAT uptake mod -0.58, PLAP activator 1.1 and PostGolgi ctrl 3.
`Cn1c(=O)c2c(nc(NCC3CCCO3)n2Cc2cccc(Br)c2)n(C)c1=O` (stereo not given) gave Cav32 inh -0.077, PostGolgi yeast -11, DAT uptake mod 1.4, PLAP activator 1.1 and PostGolgi ctrl 15.
`CS(=O)(=O)N(CC(=O)N1CCN(c2ccccc2F)CC1)c1cccc(C(F)(F)F)c1` gave Cav32 inh -2.5, PostGolgi yeast -4, DAT uptake mod -0.15, PLAP activator 0.9 and PostGolgi ctrl 5.
Cc1cc(C)c(C#N)c(N2CCN(CCOc3ccc(Cl)cc3)CC2)n1 was read as Cav32 inh -2.2, PostGolgi yeast 2, DAT uptake mod 1.2, PLAP activator 1.2 and PostGolgi ctrl 32*.
